Test results published in PubChem BioAssay (Tox21).
Results filed as inconclusive are left out. Entries that show only a call come without a potency. Calls of active or inactive are those of the source. Unless noted, calls come from the whole dose curve; as a rule, active = well fitted curve in the direction sought with a large enough effect in the repeat runs; inconclusive = weak or mixed curves; inactive = no such curve, though single readings can be large; an effect the other way counts as inactive or inconclusive.

Columns and labels:
[1] = qHTS assay to identify aromatase inhibitors - cell viability counter screen (AID 743084);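 note: cells stimulated with testosterone during compound exposure; nearly all actives have a fitted effect of over 55% in size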
[2] = molecular target: Aryl hydrocarbon receptor (Homo sapiens) (UniProt P35869); experiment: qHTS assay to identify small molecule that activate the aryl hydrocarbon receptor (AhR) signaling pathway (AID 743085); note: nearly all actives have a fitted effect of over 15% in size; note: potency is the fitted concentration of half-maximal effect;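 for activation: HG2L7.5c1 human HepG2 liver cells with stably integrated DRE-driven firefly reporter; series mostly up to about 70 µM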
Method in brief: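 HepG2 cells stably carrying a 20-DRE firefly luciferase reporter (HG2L7.5c1) treated with compound for 24 hr at 37C. Luciferase read by ONE-Glo luminescence, with CellTiter-Fluor viability read first.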

[3] = qHTS assay to identify small molecule that activate the aryl hydrocarbon receptor (AhR) signaling pathway - cell viability counter screen (AID 743086);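 note: HepG2 liver cells carrying the AhR DRE luciferase reporter; series mostly up to about 70 µM; nearly all actives have a fitted effect of over 45% in size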
Method in brief: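 HepG2-AhR-luc (HG2L7.5c1) cells, 4000/well, were preincubated 5 h at 37C, exposed to compound in qHTS format for 24 hr at 37C, then given CellTiter-Fluor for 30 min; viability was read as fluorescence in the reporter wells.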

[4] = molecular target: Peroxisome proliferator-activated receptor gamma (Homo sapiens) (UniProt P37231); experiment: qHTS assay to identify small molecule agonists of the peroxisome proliferator-activated receptor gamma (PPARg) signaling pathway (AID 743094; active = well fitted activation curve with a large enough effect in the signal ratio in the repeat runs, not every such curve was filed as active; the % refers to the signal ratio)
Method in brief: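 Compounds dissolved in DMSO were added to PPARg UAS-bla HEK293H cells for 17 h at 37C, and reporter expression was quantified by fluorescence intensity after 1 h with LiveBLAzer B/G FRET substrate.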

[5] = molecular target: Peroxisome proliferator-activated receptor gamma (Homo sapiens) (UniProt P37231); experiment: qHTS assay to identify small molecule antagonists of the peroxisome proliferator-activated receptor gamma (PPARg) signaling pathway (AID 743191; calls by dose curve; note: series mostly up to about 63 µM; nearly all actives have a fitted effect of over 30% in size)
Method in brief: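 GeneBLAzer PPARg UAS-bla HEK293H cells carrying a UAS-driven beta-lactamase reporter were plated at 3000 cells/well, preincubated 5 h at 37C, then given compound for 17 h at 37C; LiveBLAzer B/G FRET substrate was read after 1 h at room temperature.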

[6] = qHTS assay to identify small molecule antagonists of the peroxisome proliferator-activated receptor gamma (PPARg) signaling pathway - cell viability counter screen (AID 743194); note: nearly all actives have a fitted effect of over 55% in size
Method in brief: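 PPARg-UAS-bla HEK293H cells were plated, rested 5 h at 37 C, then treated with compounds plus rosiglitazone (50 nM final) for 17 h at 37 C; viability was then read by CellTiter-Glo luminescence after 30 min at room temperature.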

[7] = qHTS assay for small molecule agonists of the antioxidant response element (ARE) signaling pathway - cell viability counter screen (AID 743203; calls by dose curve; note: nearly all actives have a fitted effect of over 55% in size)
Method in brief: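 Following 16 hrs of compound treatment at 37C, HepG2 cells with an ARE-controlled beta-lactamase gene were lysed with CellTiter-Glo. Luminescence was read after 30 min at room temperature.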

[8] = qHTS assay for small molecule activators of the heat shock response signaling pathway - cell viability counter screen (AID 743209); note: nearly all actives have a fitted effect of over 50% in size
Method in brief: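 Readout: CellTiter-Glo luminescence, 30 min at room temperature. System: HSE-bla HeLa cells, 1500/well, plated overnight. Treatment: compounds in DMSO, 5 h at 37 C.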

[9] = qHTS assay to identify small molecule agonists of the peroxisome proliferator-activated receptor delta (PPARd) signaling pathway - cell viability counter screen (AID 743211); note: nearly all actives have a fitted effect of over 55% in size
Method in brief: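 PPARd-bla HEK293H cells (3000/well) were pre-incubated 5 h at 37 C, then exposed to compound for 17 h at 37 C. After 2 h with LiveBLAzer substrate, CellTiter-Glo was added to the same wells; luminescence read after 30 min at room temperature.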

[10] = qHTS assay to identify small molecule antagonists of the peroxisome proliferator-activated receptor delta (PPARd) signaling pathway - cell viability counter screen (AID 743213); note: nearly all actives have a fitted effect of over 50% in size
Method in brief: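 PPARd-bla HEK293H cells were treated with compounds plus agonist L165041 (300 nM final) for 17 h at 37 C. Viability was then read in the same wells by CellTiter-Glo luminescence after 30 min at room temperature.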

[11] = molecular target: Peroxisome proliferator-activated receptor delta (Homo sapiens) (UniProt Q03181); experiment: qHTS assay to identify small molecule antagonists of the peroxisome proliferator-activated receptor delta (PPARd) signaling pathway (AID 743215; active = well fitted inhibition curve with a large enough effect in the signal ratio in the repeat runs, not every such curve was filed as active; the % refers to the signal ratio;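 note: cells stimulated with agonist L165041 at 300 nM final during compound exposure; series mostly up to about 62 µM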)
Method in brief: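 HEK293H UAS-bla, PPARd; agonist L165041 300 nM final with cpd in DMSO; 37 C 17 h; FRET substrate, RT 2 h; fluorescence intensity.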

[12] = molecular target: Bile acid receptor (Homo sapiens) (UniProt Q96RI1); experiment: qHTS assay to identify small molecule antagonists of the farnesoid-X-receptor (FXR) signaling pathway (AID 743217; active = well fitted inhibition curve with a large enough effect in the signal ratio in the repeat runs, not every such curve was filed as active; the % refers to the signal ratio)
Method in brief: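 GeneBLAzer FXR-UAS-bla HEK 293T, CDCA-stimulated (50 uM final). Compound treatment 16 h, 37 °C. Detection: beta-lactamase cleavage of B/G FRET substrate, fluorescence.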

[13] = qHTS assay to identify small molecule agonists of the farnesoid-X-receptor (FXR) signaling pathway - cell viability counter screen (AID 743218); note: nearly all actives have a fitted effect of over 45% in size
Method in brief: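 Parallel cytotoxicity test: compound-treated (16 h, 37 C) HEK 293T FXR-bla reporter cells were lysed with CellTiter-Glo and luminescence recorded.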

[14] = molecular target: Bile acid receptor (Homo sapiens) (UniProt Q96RI1); experiment: qHTS assay to identify small molecule agonists of the farnesoid-X-receptor (FXR) signaling pathway (AID 743220; active = well fitted activation curve with a large enough effect in the signal ratio in the repeat runs, not every such curve was filed as active; the % refers to the signal ratio)
Method in brief: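 Beta-lactamase reporter under UAS control in GeneBLAzer FXR HEK 293T cells (5000/well) measured with LiveBLAzer FRET substrate after 2 h at room temperature. Compound exposure lasted 16 h at 37C.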

[15] = qHTS assay to identify small molecule antagonists of the farnesoid-X-receptor (FXR) signaling pathway - cell viability counter screen (AID 743221; active = well fitted cell-killing curve with a large enough effect in the repeat runs, not every such curve was filed as active; note: nearly all actives have a fitted effect of over 50% in size)
Method in brief: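 GeneBLAzer FXR-UAS-bla HEK 293T cells, compound plus chenodeoxycholic acid (50 uM final), 16 h at 37 C. CellTiter-Glo added to the same wells after the beta-lactamase read; luminescence read after 30 min at room temperature as viability.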

[16] = molecular target: Vitamin D3 receptor (Homo sapiens) (UniProt P11473); experiment: qHTS assay to identify small molecule agonists of the vitamin D receptor (VDR) signaling pathway (AID 743222; calls by dose curve)
Method in brief: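 In VDR-bla cells, compound-induced beta-lactamase expression is quantified by FRET substrate fluorescence. Treatment lasts 16 h at 37C; substrate develops 2 h at room temperature.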

[17] = molecular target: Vitamin D3 receptor (Homo sapiens) (UniProt P11473); experiment: qHTS assay to identify small molecule antagonists of the vitamin D receptor (VDR) signaling pathway (AID 743223; active = well fitted inhibition curve with a large enough effect in the signal ratio in the repeat runs, not every such curve was filed as active; the % refers to the signal ratio)
Method in brief: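 VDR-bla cells were treated with compound plus 3 nM final 1alpha,25-dihydroxyvitamin D3 for 16 h at 37C. Beta-lactamase reporter read by B/G FRET substrate fluorescence after 2 h at room temperature. qHTS format.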

[18] = qHTS assay for small molecule agonists of the antioxidant response element (ARE) signaling pathway (AID 743202; active = well fitted activation curve with a large enough effect in the signal ratio in the repeat runs, not every such curve was filed as active; the % refers to the signal ratio; note: potency is the fitted concentration of half-maximal effect)
Method in brief: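 Compounds delivered in DMSO to ARE-bla HepG2 cells (2,000 cells/well, pre-incubated 5 h) and left 16 h at 37 C. LiveBLAzer B/G FRET substrate then added for 2 h at RT before fluorescence reading.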

[19] = qHTS assay for small molecule activators of the heat shock response signaling pathway (AID 743210; active = well fitted activation curve with a large enough effect in the signal ratio in the repeat runs, with a control signal flat, not every such curve was filed as active; the % refers to the signal ratio;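 note: HeLa cells with beta-lactamase reporter driven by heat shock elements; series mostly up to about 63 µM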)
Method in brief: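 Reporter gene assay: HeLa cells stably bearing an HSE-bla construct, compound treatment 5 h at 37 C, LiveBLAzer substrate 2.5 h at RT, fluorescence intensity.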

[20] = molecular target: Peroxisome proliferator-activated receptor delta (Homo sapiens) (UniProt Q03181); experiment: qHTS assay to identify small molecule agonists of the peroxisome proliferator-activated receptor delta (PPARd) signaling pathway (AID 743212; calls by dose curve)
Method in brief: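 A PPARd-bla HEK293H line with beta-lactamase under an Upstream Activator Sequence is treated with compounds at 37 C. Substrate loading for 2 h at room temperature precedes the fluorescence measurement.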

Sequence of Peroxisome proliferator-activated receptor gamma (Homo sapiens) (P37231 whole entry, looked up): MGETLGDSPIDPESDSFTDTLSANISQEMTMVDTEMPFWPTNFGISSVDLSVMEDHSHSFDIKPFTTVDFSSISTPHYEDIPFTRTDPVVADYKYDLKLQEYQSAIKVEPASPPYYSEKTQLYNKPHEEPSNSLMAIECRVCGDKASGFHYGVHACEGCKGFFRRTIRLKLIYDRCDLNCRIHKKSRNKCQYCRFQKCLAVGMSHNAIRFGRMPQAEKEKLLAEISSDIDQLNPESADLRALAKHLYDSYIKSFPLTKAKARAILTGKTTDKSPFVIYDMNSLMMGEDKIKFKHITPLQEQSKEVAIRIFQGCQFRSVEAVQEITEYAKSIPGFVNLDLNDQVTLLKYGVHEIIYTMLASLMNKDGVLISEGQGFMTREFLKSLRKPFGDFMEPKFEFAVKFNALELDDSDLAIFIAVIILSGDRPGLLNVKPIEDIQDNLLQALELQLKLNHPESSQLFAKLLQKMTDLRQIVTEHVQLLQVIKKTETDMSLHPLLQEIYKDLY
Sequence of Peroxisome proliferator-activated receptor delta (Homo sapiens) (Q03181 whole entry, looked up): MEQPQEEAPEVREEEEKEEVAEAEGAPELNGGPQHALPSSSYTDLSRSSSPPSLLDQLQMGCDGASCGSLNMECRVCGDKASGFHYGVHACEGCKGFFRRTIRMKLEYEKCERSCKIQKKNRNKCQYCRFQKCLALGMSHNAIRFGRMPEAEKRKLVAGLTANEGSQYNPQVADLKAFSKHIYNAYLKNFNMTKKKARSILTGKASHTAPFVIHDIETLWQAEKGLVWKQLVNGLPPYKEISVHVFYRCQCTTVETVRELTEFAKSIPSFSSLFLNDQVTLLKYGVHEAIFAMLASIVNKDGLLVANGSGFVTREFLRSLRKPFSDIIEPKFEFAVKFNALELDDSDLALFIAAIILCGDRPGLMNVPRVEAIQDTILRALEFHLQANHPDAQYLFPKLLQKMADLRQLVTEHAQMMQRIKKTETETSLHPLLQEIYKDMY
Sequence of Bile acid receptor (Homo sapiens) (Q96RI1 whole entry, looked up): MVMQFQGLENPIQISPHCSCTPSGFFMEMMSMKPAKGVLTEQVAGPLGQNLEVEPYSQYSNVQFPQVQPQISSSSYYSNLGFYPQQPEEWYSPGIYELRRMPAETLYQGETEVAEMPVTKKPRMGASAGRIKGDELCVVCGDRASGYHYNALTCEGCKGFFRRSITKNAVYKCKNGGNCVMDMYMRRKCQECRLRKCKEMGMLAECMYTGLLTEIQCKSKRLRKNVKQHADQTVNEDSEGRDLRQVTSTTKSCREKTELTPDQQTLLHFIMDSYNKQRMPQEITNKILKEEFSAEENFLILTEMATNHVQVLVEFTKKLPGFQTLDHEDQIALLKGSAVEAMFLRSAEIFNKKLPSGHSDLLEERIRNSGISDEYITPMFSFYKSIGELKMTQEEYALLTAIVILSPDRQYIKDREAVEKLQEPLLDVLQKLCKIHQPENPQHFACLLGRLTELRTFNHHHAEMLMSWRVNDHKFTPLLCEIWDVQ
Sequence of Aryl hydrocarbon receptor (Homo sapiens) (P35869 whole entry, looked up): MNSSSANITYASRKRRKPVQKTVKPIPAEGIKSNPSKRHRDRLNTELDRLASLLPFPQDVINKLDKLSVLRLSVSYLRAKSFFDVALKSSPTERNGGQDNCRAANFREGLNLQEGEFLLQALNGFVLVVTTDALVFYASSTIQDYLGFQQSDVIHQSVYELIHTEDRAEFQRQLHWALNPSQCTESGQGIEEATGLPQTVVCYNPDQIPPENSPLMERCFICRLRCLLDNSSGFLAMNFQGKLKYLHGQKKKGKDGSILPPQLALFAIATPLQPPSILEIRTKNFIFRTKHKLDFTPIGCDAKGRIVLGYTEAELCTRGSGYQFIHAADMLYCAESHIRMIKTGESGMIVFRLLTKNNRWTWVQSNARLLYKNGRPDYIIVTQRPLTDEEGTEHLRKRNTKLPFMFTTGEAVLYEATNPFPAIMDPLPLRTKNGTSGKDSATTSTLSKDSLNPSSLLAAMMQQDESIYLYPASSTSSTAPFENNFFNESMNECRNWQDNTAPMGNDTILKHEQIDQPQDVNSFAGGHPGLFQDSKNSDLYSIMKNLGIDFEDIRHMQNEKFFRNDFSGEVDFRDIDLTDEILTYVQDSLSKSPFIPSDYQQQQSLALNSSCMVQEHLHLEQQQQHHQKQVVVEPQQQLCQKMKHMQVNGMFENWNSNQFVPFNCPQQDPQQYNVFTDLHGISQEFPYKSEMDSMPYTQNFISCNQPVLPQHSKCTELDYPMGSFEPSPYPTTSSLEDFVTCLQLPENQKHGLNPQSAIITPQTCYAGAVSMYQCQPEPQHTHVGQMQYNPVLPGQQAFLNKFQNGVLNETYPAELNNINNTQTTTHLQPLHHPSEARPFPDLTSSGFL
Sequence of Vitamin D3 receptor (Homo sapiens) (P11473 whole entry, looked up): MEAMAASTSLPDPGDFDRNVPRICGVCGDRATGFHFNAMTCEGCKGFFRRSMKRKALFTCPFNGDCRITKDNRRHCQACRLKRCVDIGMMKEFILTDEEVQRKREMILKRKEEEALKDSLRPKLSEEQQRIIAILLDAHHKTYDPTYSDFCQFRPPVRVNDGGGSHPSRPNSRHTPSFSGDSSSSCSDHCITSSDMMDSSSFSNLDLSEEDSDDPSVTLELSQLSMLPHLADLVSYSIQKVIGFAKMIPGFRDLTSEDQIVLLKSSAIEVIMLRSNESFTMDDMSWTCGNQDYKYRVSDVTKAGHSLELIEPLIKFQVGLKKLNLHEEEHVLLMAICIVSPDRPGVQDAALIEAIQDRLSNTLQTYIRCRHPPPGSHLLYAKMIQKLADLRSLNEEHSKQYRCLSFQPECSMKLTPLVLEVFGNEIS

| SMILES | Potency [1] | Potency [2] | outcome [3] | Potency [4] | Potency [5] | Potency [6] | Potency [7] | outcome [8] | Potency [9] | Potency [10] | outcome [11] | outcome [12] | Potency [13] | outcome [14] | outcome [15] | outcome [16] | outcome [17] | Potency [18] | Potency [19] | outcome [20] |
| --- | --- | --- | --- | --- | --- | --- | --- | --- | --- | --- | --- | --- | --- | --- | --- | --- | --- | --- | --- | --- |
| CCCCCCCCCC/C=C/C#N | inactive | inactive | inactive | inactive | inactive | inactive | inactive | inactive | inactive | inactive | inactive | inactive | inactive | inactive | inactive | inactive | inactive |  |  |  |
| CO[Si](C)(C)OC | inactive | inactive | inactive | inactive | inactive | inactive |  | inactive | inactive | inactive |  |  | inactive |  | inactive |  |  | inactive | inactive | inactive |
| CCC1(C)NC(=O)NC1=O (stereo unspecified) | inactive | inactive | inactive | inactive | inactive | inactive |  | inactive | inactive | inactive | inactive | inactive | inactive | inactive | inactive | inactive | inactive | inactive |  | inactive |
| C[C@]12C(=O)OC(=O)[C@H]1[C@H]1C=C[C@@H]2C1 | inactive | inactive | inactive | inactive | inactive | inactive | inactive | inactive | inactive |  |  |  | inactive |  | inactive | inactive | inactive | inactive |  |  |
| C=C(C)C(=O)OCCOP(=O)(O)O | inactive | inactive | inactive | inactive | inactive | inactive | inactive | inactive | inactive | inactive | inactive |  | inactive |  | inactive | inactive |  | inactive |  |  |
| CC(C)(CO)[C@@H](O)C(=O)NCCC(=O)O | inactive | inactive | inactive | inactive | inactive | inactive | inactive | inactive | inactive | inactive | inactive |  |  |  | inactive | inactive | inactive |  | inactive | inactive |
| CCN(CC)CC1CCCCN1CC(=O)N1c2ccccc2C(=O)Nc2cccnc21 (stereo unspecified) | inactive | inactive | inactive | inactive | inactive | inactive | inactive | inactive | inactive | inactive | inactive | inactive |  | inactive | inactive | inactive | inactive | inactive |  |  |
| CCCCCCCCOC(=O)CCCCCCCCC(=O)OCCCCCCCC | inactive | inactive | inactive | inactive | inactive | inactive | inactive | inactive | inactive | inactive | inactive | inactive |  | inactive | inactive | inactive | inactive |  | inactive | inactive |
| CC/C=C\CCOC(=O)CCCCC | inactive | inactive | inactive | inactive | inactive | inactive | inactive | inactive | inactive | inactive | inactive |  | inactive |  | inactive | inactive |  |  | inactive | inactive |
| CO[C@@]1(NC(=O)CSCC#N)C(=O)N2C(C(=O)O)=C(CSc3nnnn3C)CS[C@@H]21 | inactive | inactive | inactive | inactive | inactive | inactive |  | inactive | inactive | inactive | inactive |  |  |  | inactive | inactive |  | inactive | inactive | inactive |
| CC1(C)C(=O)N(Cl)C(=O)N1Br | inactive | inactive | inactive | inactive | inactive | inactive | inactive | inactive | inactive | inactive |  | inactive | inactive | inactive | inactive |  |  |  | inactive | inactive |
| O=C(O)C(=O)Cc1c[nH]c2ccccc12 | inactive | 6.11 µM (active) | inactive | inactive | inactive | inactive | inactive | inactive |  | inactive | inactive |  |  |  | inactive | inactive |  | 27.3 µM (active) | inactive | inactive |
| CS(=O)(=O)c1ccc([C@@H](O)[C@@H](CF)NC(=O)C(Cl)Cl)cc1 | inactive | inactive | inactive | inactive | inactive | inactive |  | inactive | inactive | inactive | inactive | inactive |  | inactive | inactive |  |  | inactive | inactive | inactive |
| CC1=CC(=O)CC(C)(C)C1=O | inactive | inactive | inactive | inactive | inactive | inactive | inactive | inactive |  | inactive | inactive |  | inactive |  | inactive | inactive | inactive |  | inactive | inactive |
| O=C1CCCCCCCCCCC(=O)OCCO1 | inactive | inactive | inactive | inactive | inactive | inactive | inactive | inactive |  | inactive |  |  | inactive |  | inactive | inactive | inactive | inactive | inactive |  |
| CC(C)C(=O)OC/C=C/c1ccccc1 | inactive | inactive | inactive | inactive | inactive | inactive | inactive | inactive |  |  | inactive | inactive | inactive | inactive | inactive | inactive | inactive | inactive | inactive | inactive |
